From PubChem
A selection: hits, their analogues and other compounds. The true share with any hit is near 2.4%.
Luciferase inh: blocks Photinus pyralis firefly luciferase activity; P08659; purified firefly luciferase, luminescence, 8 min; Potency, µM (titrated, usually from 57.1 µM), for the others: at the top dose activity change, negative = inhibition, hits mostly inhibitors; 72,000 tested, 2.2% active; further: on the % scale 0 is the no-effect control and ±100 the full control effect; nearly all actives have a fitted effect of over 40% in size
Target sequence (P08659 whole entry, looked up): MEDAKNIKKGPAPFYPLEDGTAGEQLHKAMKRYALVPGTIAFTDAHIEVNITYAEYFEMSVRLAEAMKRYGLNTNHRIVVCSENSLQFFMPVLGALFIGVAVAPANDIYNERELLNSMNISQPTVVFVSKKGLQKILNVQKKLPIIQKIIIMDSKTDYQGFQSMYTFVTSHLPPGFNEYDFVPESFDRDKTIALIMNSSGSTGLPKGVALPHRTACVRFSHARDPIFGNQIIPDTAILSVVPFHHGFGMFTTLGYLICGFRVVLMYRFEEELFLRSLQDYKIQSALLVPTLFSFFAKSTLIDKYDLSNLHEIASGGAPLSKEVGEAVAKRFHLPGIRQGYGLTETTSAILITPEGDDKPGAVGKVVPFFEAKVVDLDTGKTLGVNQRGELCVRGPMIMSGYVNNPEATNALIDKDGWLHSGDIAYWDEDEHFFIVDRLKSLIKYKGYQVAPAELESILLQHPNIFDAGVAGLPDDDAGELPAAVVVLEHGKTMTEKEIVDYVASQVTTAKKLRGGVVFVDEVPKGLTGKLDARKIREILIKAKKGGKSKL
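Inhibition of light generation by firefly luciferase from ATP and luciferin was profiled with concentration-response curves per sample, ATP held at 10 uM within the enzyme's linear range. Plates were read by luminescence after an 8-minute ambient incubation.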
Peg3 imprint: induces erasure of genomic imprints in mouse ES cells. mouse ES Peg3-LacZ reporter, beta-gal luminescence, 40 h. Potency, µM (doses to about 60.7 µM), for the others: at the highest dose activity change, positive = activation, most hits filed as activators. 110,000 tested, 0.02% active
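Readout: BetaGlo luminescence (5 min, room temp) for LacZ from the normally silent maternal Peg3 allele in female Peg3LacZ-Neo ES cells. Cells 300/well, 40 h, 37C, 5% CO2. Data normalized per plate to negative controls.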
p53ts 32C kill: p53ts cell cytotoxicity, permissive temperature; H1299-p53A138V at 32C, ATP luminescence viability, 24 h; Potency, µM (series often up to 46.1 µM), for inactives: top-dose activity change, negative = cytotoxicity, actives largely listed as cytotoxic; 130,000 tested, 0.93% active;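 further: 0% = DMSO and -100% = full killing by reference compound; nearly all actives have a fitted effect of over 55% in size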
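Viability by ATPlite luminescence after 24 h compound treatment (up to 46 uM) at the permissive 32C. Cells are H1299 carrying p53 A138V. Scale runs from DMSO basal to 100 uM tamoxifen as full kill; AC50 from Hill fits.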
p53ts 39C tox: cytotoxicity in p53ts cells at nonpermissive temperature; AID 902; 130,000 tested, 1.5% active; H1299-p53A138V viability at 39C, ATP luminescence, 24 h; Potency, µM (highest dose often 46.1 µM), for the others: at the highest dose activity change, negative = cell killing, hits mostly cytotoxic; further: on the % scale 0 is the no-effect control and ±100 the full control effect; nearly all actives have a fitted effect of over 55% in size
IkB sig inh: IkB pathway inhibition in ABC-DLBCL cells; 110,000 tested, 0.04% active; AID 445; Potency, µM (series often up to 57.1 µM), for inactives: at the highest dose IkBa stabilization activation; ABC-DLBCL IkBa-CBG/CBR dual luciferase ratio, 4 h; response scale: scaled: untreated 0%, proteasome inhibitor 100%; active means well fitted curve in the direction sought with a large enough effect in the signal ratio, not every such curve was filed as active; inconclusive means small, poorly fitted or top-dose-only effect, or a change in a side signal; the % refers to the signal ratio;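 further: the direction sought is a rising ratio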
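Luminescence ratio of IκBα-fused green versus native red beetle luciferase in OCI-Ly3 cells, 4 h post-doxycycline with compound; red signal alone, scaled from basal (0%) to zero light (-100%), flagged nonspecific or cytotoxic effects.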
* hit, by the source's call; ? = inconclusive; nt = not tested or not shown; ! = a repeat was not active; [ ] = dose if it differs, or a comment. Unless noted, the call rests on the fitted dose curve; in most records, active means well fitted curve in the direction sought with a large enough effect; inconclusive means small, poorly fitted or top-dose-only effect, or another doubt; inactive means no such curve, though single readings can be large; an effect the other way counts as inactive or inconclusive. Potency means the concentration at half of the fitted maximal effect.

SMILES | Luciferase inh | Peg3 imprint | p53ts 32C kill | p53ts 39C tox | IkB sig inh
Cc1ccc(-n2[nH]c(C)c(C=Nc3ccc(C)cn3)c2=O)cc1 | -2% | -47% | 13µM* | 13µM* | 2%
O=C1C=C(N2CCN(c3ccccn3)CC2)C(=O)c2c(O)ccc(O)c21 | -15%[11.4 µM] | -22%[10.9 µM] | -13%[9.22 µM] | -20%[9.22 µM] | 5µM*
CCc1ccc(S(=O)(=O)c2cn(C)c3cc(N4CCC(C)CC4)c(F)cc3c2=O)cc1 | nt | nt | -2% | nt | nt
Nn1c(Nc2ccccc2)nc2ccccc21 | 13µM* | -80% | ? | ? | 1%
C=CCN1C(=O)C2C(C(=O)NC)C3(C)C=CC2(O3)C1C(=O)NCc1ccc(OC)cc1 (stereo not given) | 0% | -2% | -1% | 5% | 1%
Cc1ccc(C(=O)Nc2nc3ccccc3c(=O)s2)cc1 | ? | nt | 13µM* | 16µM* | ?
COc1ccc(CNC(=O)Nc2cccc(C)c2)cc1 | -5% | -39% | -8% | -16% | 1%
CCCCC1CCC(C(=O)N2CC(=O)Nc3ccc(C)cc3C2c2ccc(F)cc2)CC1 (stereo not given) | nt | -2%[10.9 µM] | -5% | -14% | 0%
COc1cccc(Cn2c(=O)n(CCc3ccccc3)c(=O)c3c2c2cc(OC)ccc2n3C)c1 | nt | 6%[10.9 µM] | 1% | -3% | -2%
Cc1noc(C)c1COC(=O)c1ccc(-c2nc3ccccc3s2)s1 | 8% | -24% | -9% | -25% | -1%
COCCN1C(=O)c2ccc(C(=O)Nc3nccs3)cc2C1=O | -28% | 3% | -3% | -7% | 0%
CC(C)(C)c1ccc(-c2noc(CCC(N)=O)n2)cc1 | 13µM* | -11% | ? | ? | 14%
CCN(CC)CCC[C@H](C)Nc1c2ccc(Cl)cc2nc2ccc(OC)cc12 | 6.3µM*! | -10%[16.8 µM] | 5µM* | 10µM* | ?
COc1cc(NC(=O)CCc2ccccc2)nc(OC)n1 | -3% | -13% | -6% | 2% | 5%
Cc1cccc(OCc2ccc(-c3nc(C#N)c(NCc4cccnc4)o3)o2)c1 | nt | -10%[10.9 µM] | ? | ? | ?
CSc1cccc(NC(=O)c2ccc3c(c2)CCCN3S(C)(=O)=O)c1 | nt | -4%[10.9 µM] | 13µM* | ? | ?
Cc1cc(C)cc(C(=O)Nc2c(C(=O)Nc3ccccc3F)oc3ccccc23)c1 | nt | 5%[10.9 µM] | -13% | ? | -1%
O=C(Nc1cccc(-c2cn3cccnc3n2)c1)c1ccco1 | -16% | -3% | 6% | -2% | -2%
Cc1ccc(CCNC(=O)CCn2nc(-c3ccc(Cl)cc3)ccc2=O)cc1 | nt | -7%[10.9 µM] | 6% | ? | ?
CCN1CCC[C@H]1CNC(=O)c1c(O)c(Cl)cc(Cl)c1OC | 13µM* | -3% | -2% | -6% | 1%
C=C1C(=O)O[C@@H]2[C@@H]1CC/C(C)=C\CC[C@@]1(C)O[C@H]21 | 6%[25.5 µM] | -38%[16.8 µM] | 6.3µM*! | 6.3µM*! | ?
CCCCc1ccc(-c2nc(N)n[nH]2)cc1 | 7.9µM* | -7% | ? | ? | -2%
Fc1ccc(Cc2cn3cc(-c4ccccc4)nc3s2)cc1 | nt | -20%[10.9 µM] | 3.2µM* | 2.5µM* | ?
CC(C)(C)c1ccc(OCC(=O)NCC2(N3CCOCC3)CCCCC2)cc1 | nt | -11%[10.9 µM] | ? | 16µM* | ?
C/C(=N/Nc1ccc2ccccc2n1)c1ccccc1O | 1.3µM* | -56%[10.9 µM] | 3.2µM* | 2.5µM* | ?
COc1ccc(NC(=O)c2cnc3cc(C)ccn3c2=O)c(OC)c1 | nt | 15%[10.9 µM] | 11% | 7% | -1%
